The results in this text go back to PubChem BioAssay AID1345085 (National Center for Advancing Translational Sciences (NCATS), 2018).

Molecules are shown by their SMILES. Records with an inconclusive call do not appear. Unmarked numbers belong to inactive results. Active and inactive are the calls of the source. Calls follow the shape of the dose curve; as a rule, active = well fitted cell-killing curve with a large enough effect; inconclusive = small, poorly fitted or top-dose-only effect, or effect the other way; inactive = no such curve, though single readings can be large or run the other way.
% is scaled to controls: 0 for no effect and ±100 for the full control effect; potency is read from the fitted curve at half-maximal effect.

For the experiment, the system named is PA-1. Description: Confirmatory qHTS for gynecologic anti-cancer compounds from libraries of approved drugs and bioactive compounds. Also: nearly all actives have a fitted effect of over 55% in size. To be noted: gynecologic cancer cell panel viability, ATPlite luminescence, 48 h; series mostly up to 57.6 µM; activity change, negative = viability loss: at the top concentration. A digest of the protocol: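 Viability is measured as ATP-dependent luciferase light using ATPlite, read 15 min after reagent addition at room temperature. Compounds, in DMSO, span 57.5 uM down to 0.977 nM over 11 threefold steps for 48 h.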
`C=C(C)[C@H]1Cc2c(ccc3c2O[C@@H]2COc4cc(OC)c(OC)cc4[C@@H]2C3=O)O1`: the Potency was 27.3 nM (active).
Turning to `Cc1sc2c(c1C)C(c1ccc(Cl)cc1)=NC(CC(=O)OC(C)(C)C)c1nnc(C)n1-2` (stereo not drawn), the Potency is 1530 nM (active).
The same measure, in the same setting: next, `CCOc1ccccc1-n1c(C(C)N2CCN(C(=O)COc3ccc(Cl)cc3)CC2)nc2ccccc2c1=O` (stereo not drawn): 13700 nM (active).
As to `C[C@]12CC[C@H]3[C@@H](CCC4=CC(=O)CC[C@@H]43)[C@@H]1CC[C@@H]2OC(=O)CCc1ccccc1`, the “activity change, negative = viability loss” value is -4.23%.
As for `O=C(O)Cc1ccccc1`, the “activity change, negative = viability loss” value is 11.7%.
With `CCNC(=O)C[C@@H]1N=C(c2ccc(Cl)cc2)c2cc(OC)ccc2-n2c(C)nnc21`, the Potency is 4320 nM (active).
Still for that read-out and setting: with `C[C@H]1CCC/C=C/C2C[C@H](O)C[C@H]2[C@H](O)/C=C/C(=O)O1` (stereo partly drawn) the figure was 172 nM (active).
Still for that read-out and setting: with `C/C=C(/C)C(=O)O[C@H]1C(C)=C2[C@H]([C@@H]1OC(=O)CCCCCCC)[C@@](C)(OC(C)=O)C[C@H](OC(=O)CCC)[C@@]1(O)[C@H]2OC(=O)[C@@]1(C)O` the figure was 48.5 nM (active).
